HT1080NT lethal: kills 2HG-producing HT-1080-NT fibrosarcoma cells. AID 686970. hit rate 1.6% among 360,000. Potency, µM (highest dose often 46.1 µM), for inactives: at the top dose activity, negative = less viability, most hits filed as cytotoxic. HT-1080-NT fibrosarcoma viability, CellTiter-Glo ATP luminescence, 48 h;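 also: NT is the 2HG producing partner of a matched IDH1 knockdown line; potency is read from the fitted curve at half-maximal effect; 0% = DMSO-treated cells and -100% = media-only wells without cells; nearly all actives have a fitted effect of over 55% in size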
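Viability of the 2HG-overproducing fibrosarcoma line after 48 hours of compound exposure at 37 degrees C was determined by luminescence with CellTiter-Glo, and concentration-effect curves were then fitted and categorized.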
IL-1B inflam inh: inflammasome signaling inhibition, IL-1 beta readout; THP-1 LPS/ATP IL-1B secretion, AlphaLISA, 16 h; hits give low values; activity change, % at 57.5 µM; hit rate 4.7% among 360,000; AID 743279; in the data active = activity change below about -50%; inconclusive = mostly about -30% to -49%
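THP-1 cells pretreated 1 hr with compounds (up to 57.5 uM final), then stimulated with LPS (250 ng/mL final) plus ATP (1.25 mM final); secreted IL-1B measured by AlphaLISA after 16 hr, decreased signal indicating inhibition.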
DT40 TDP1 CPT: growth inhibition of DT40 Tdp1-/-;hTDP1 cells with camptothecin (screen for TDP1 inhibitors) | chicken DT40 Tdp1-/-;hTDP1 cells + 20 nM CPT, ATP luminescence, 48 h | hit rate 12% among 420,000 | Potency, µM (series often up to 46.2 µM), for inactives: top-dose activity change, negative = growth inhibition, usual class: inhibitors; also: potency is read from the fitted curve at half-maximal effect; nearly all actives have a fitted effect of over 55% in size
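Cell growth measured by CellTiter-Glo luminescence after a minimum 48 h, 37 C compound exposure with 20 nM CPT in Tdp1-knockout DT40 cells stably expressing hTDP1, seeded 400/well; qHTS titration format.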
TDP1 cell noCPT: qHTS for Inhibitors of human tyrosyl-DNA phosphodiesterase 1 (TDP1): qHTS in cells in absence of CPT; DT40 Tdp1-/- hTDP1 cells, no CPT, ATP luminescence, 48 h; Potency, µM (highest dose often 46.2 µM), without a hit: at the highest dose activity change, negative = growth inhibition, usual class: inhibitors; hit rate 15% among 420,000; also: potency is read from the fitted curve at half-maximal effect; nearly all actives have a fitted effect of over 55% in size
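DT40 Tdp1-/-;hTDP1 cells, no CPT (DMSO vehicle only), 400 cells/well; compounds pin-transferred; ≥48 hr, 37 °C; CellTiter-Glo 30 min RT dark, luminescence read.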
uPA generation: blocks generation of uPA at the cell surface; AID 540303; Potency, µM (series often up to 38.3 µM), for the others: top-dose activity change, negative = inhibition, most hits filed as inhibitors; cell surface uPA generation assay, qHTS; hit rate 0.31% among 330,000; active = well fitted inhibition curve with a large enough effect; inconclusive = small, poorly fitted or top-dose-only effect; inactive = no such curve, though single readings can be large or run the other way; tested in mouse RAW 264.7 cells; also: potency is read from the fitted curve at half-maximal effect; nearly all actives have a fitted effect of over 55% in size
HT1080 IDH1KD tx: HT-1080 IDH1 knockdown cell toxicity (counter line); HT-1080 IDH1 knockdown viability, ATP luminescence, 48 h; Potency, µM (highest dose often 46.1 µM), inactives show at the highest dose activity, negative = toxicity, most hits filed as cytotoxic; hit rate 2% among 360,000;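 also: potency is read from the fitted curve at half-maximal effect; 0% = DMSO wells and -100% = cell-free medium wells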
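HT-1080-IDH1KD cells (IDH1 knocked down), 750/well in RPMI with 5% FBS, treated with compound 48 h at 37 degrees C. Viability by CellTiter-Glo luminescence, normalised to DMSO and no-cell wells; concentration-response curves classed.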
Numbers without * were called inactive; ? = inconclusive; . = no result given. The list is not random: actives were taken first. Their share in the collection is about 19%. Unless noted, calls follow the shape of the dose curve; as a rule, active = well fitted curve in the direction sought with a large enough effect; inconclusive = small, poorly fitted or top-dose-only effect, or another doubt; inactive = no such curve, though single readings can be large; an effect the other way counts as inactive or inconclusive. Unless noted, % is scaled to controls: 0 for no effect and ±100 for the full control effect.

SMILES	HT1080NT lethal	IL-1B inflam inh	DT40 TDP1 CPT	TDP1 cell noCPT	uPA generation	HT1080 IDH1KD tx
OC(Cc1cccc(Br)c1)c1ncc(-c2cccc(C(F)(F)F)c2)[nH]1 (stereo not given)	?	-8	?	16µM*	.	?
O=C(Nc1cccc(C(=O)N2CCCCC2)c1)c1ccccc1Br	0%	-9	-3%	9%	-6%	-8%
O=C(Nc1cccc2c1CCCC2)c1ccc(Cl)c([N+](=O)[O-])c1	-13%	-73*	?	16µM*	-7%	-6%
Cc1ccc(N(Cc2ccc(C(=O)NCC3CCCO3)cc2)S(C)(=O)=O)cc1C (stereo not given)	7%	0	9%	-8%	5%	9%
COc1ccc(CNC(=O)C(=O)NCCC2CCCCN2S(=O)(=O)c2ccccc2)cc1 (stereo not given)	-4%	-12	?	?	-4%	-7%
Cc1cc(C)n2nc(C(=O)OCCOc3cccc(Br)c3)nc2n1	-9%	-6	?	-19%	-3%	-4%
COc1cc(-c2[nH]ncc2CN(C)Cc2nonc2C)cc(OC)c1OC	-1%	66	?	16µM*	7%	-7%
CCCCCC(=O)NC(Nc1ccc(S(N)(=O)=O)cc1)C(Cl)(Cl)Cl (stereo not given)	9%	-2	16µM*	?	16%	-2%
CC1Cc2ccccc2N1C(=O)COC(=O)CCc1nc2ccccc2c(=O)[nH]1 (stereo not given)	-6%	-14	29µM*	18µM*	0%	5%
CC(C)c1ccc(-c2nnc(SCC(=O)NC3CC3)n2C)cc1	16%	61	-25%	7%	2%	0%
COc1ccc(S(=O)(=O)N2CCC(C(=O)N[C@H](C(=O)NC3CCCC3)C(C)C)CC2)cc1	6%	-9	-16%	-9%	2%	22%
CCC(=O)Nc1ccc(N/C(N)=N/c2nc(C)cc(C)n2)cc1	-5%	?	13µM*	15µM*	7%	-2%
O=C(Nc1ccccc1)C(Cc1ccccc1)N1Cc2ccccc2C1=O (stereo not given)	.	.	8%	-12%	.	.
CN(C)c1ccc(/C=C/C(=O)c2ccc3c(c2)OCCO3)cc1[N+](=O)[O-]	2%	-1	-15%	-6%	12%	-1%
CCN(CC)S(=O)(=O)c1ccc2[nH]cc(C(=O)NCCC3=CCCCC3)c(=O)c2c1	?	?	10µM*	18µM*	-13%	23µM*
COc1ccc(Br)cc1C(=O)Nc1cccc(-c2nnc(-c3ccco3)o2)c1	0%	?	23µM*	?	6%	24%
CCOC(=O)C1(Cc2ccccc2)CCN(Cc2ccc(C)s2)CC1	-17%	-26	?	23µM*	3%	-29%
COc1ccc(/C=N/Nc2ncnc3sc4c(c23)CCCC4)cc1OC	?	30	?	16µM*	-12%	?
COc1ccccc1C(CNC(=O)c1ccco1)N1CCCC1 (stereo not given)	-7%	10	5%	4%	-2%	5%
O=C(CCc1nc2ccccc2c(=O)[nH]1)NCc1cccc(Cl)c1	21µM*	44	21µM*	23µM*	-12%	?
COc1ccc(S(=O)(=O)N2CCOC23CCN(S(=O)(=O)c2ccccc2)CC3)cc1	17%	11	?	?	-8%	9%
O=C(N/N=C/C(Cl)=C/c1ccccc1)c1ccccc1F	-18%	-69*	?	?	-7%	-5%
Cc1cccc(C)c1NC(=O)CNC(=O)C(NC(=O)c1ccc(C(C)(C)C)cc1)C(C)C (stereo not given)	-7%	-6	?	21µM*	-10%	-4%
Cc1ccccc1SCC(=O)OCC(=O)N(C)c1c(N)n(Cc2ccccc2)c(=O)[nH]c1=O	-1%	11	14%	-15%	2%	3%
N#CC1c2ccccc2-c2ccccc2N1C(=O)c1ccccc1 (stereo not given)	?	64	5.8µM*	5.8µM*	.	9.2µM*
SMILES	HT1080NT lethal	IL-1B inflam inh	DT40 TDP1 CPT	TDP1 cell noCPT	uPA generation	HT1080 IDH1KD tx
COc1ccc(O)c(/C=N/Nc2nc3ccccc3[nH]2)c1	11%	18	18%	1%	2%	28%
O=c1c2cc(NC(=S)NC3CC3)ccc2nc2n1CCCCC2	2%	0	22%	-3%	0%	-3%
CC(C)Oc1cccc(-c2cc(C(=O)NN3CCOCC3)c3ccccc3n2)c1	-4%	-3	15µM*	10µM*	0%	1%
CN(C)C(=O)c1ccc(-c2cc(NCc3cccnc3)ncn2)cc1	.	.	12%	4%	.	.
Cc1cc(C(=O)NCC2COc3ccccc3O2)c2ccccc2n1 (stereo not given)	0%	-70*	?	?	-4%	0%
CN(C[C@H](CC1CCCCC1)N(C[C@H](Cc1ccccc1)N(CCc1ccccc1)N=O)N=O)N=O	0%	-8	18µM*	16µM*	1%	-9%
CCN1C(=O)[C@H]2[C@@H](c3ccc(C)cc3)N3C(=O)N(c4ccc(C)cc4)C(=O)[C@@]3(Cc3ccc(Cl)cc3)[C@H]2C1=O	15%	4	18µM*	21µM*	12%	9%
COc1ccccc1OCCSc1nc2ccccc2c(=O)[nH]1	-2%	0	?	?	1%	0%
O=C(O)c1cccnc1SC1CC(=O)N(c2ccc(OC(F)F)cc2)C1=O (stereo not given)	-1%	-11	?	15µM*	3%	5%
CCOC(=O)c1c(NC(=S)Nc2ccccc2)sc2c1CCCCC2	3%	34	-12%	-13%	13%	14%
Cc1ccc(S(=O)(=O)N2CCN(C(C(=O)Nc3ccc(F)cc3)c3ccccc3)CC2)cc1 (stereo not given)	8%	-14	-19%	?	3%	1%
COc1ccc(S(=O)(=O)N2CCOCC2)cc1C(=O)NCc1c(C)nn(Cc2ccccc2)c1C	0%	-6	?	0%	8%	6%
CCCCCCN1C[C@H](n2cc(C3CC3)nn2)[C@@H](O)C[C@@H]1c1ccc(Cl)cc1	-1%	36	?	?	.	-1%
COc1ccccc1-n1c(SCC(=O)N2CCCC2)nnc1-c1ccccc1	4%	6	7%	-17%	6%	-9%
Cc1ccc(/C=C/C(=O)c2ccc([N+](=O)[O-])o2)cc1	12µM*	-113*	1.6µM*	2.1µM*	?	3.7µM*
